PubChem BioAssay AID1053125 (Broad Institute, 2014)
Potency and affinity values are given separately. A number with no mark means an inactive call.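 The calls were made as follows: active = viability loss whose fitted half-maximal concentration is at most twice the top valid tested dose; inconclusive = flat curve with 30 to 70% loss, or poor fit; inactive = the rest.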

experiment: HepG2 cell cytotoxicity, dose response, cytotoxicity control, ATP luminescence, cherry-pick, set 6 (AID 1053125); conditions: HepG2 viability, ATP luminescence (CellTiter-Glo), 72 h; series mostly up to 26 µM; activity change, negative = cytotoxicity: at the top concentration

| SMILES | activity change, negative = cytotoxicity |
| --- | --- |
| CN1CCc2c(sc(NC(=O)C3CCCCC3)c2C(N)=O)C1 | -14.3% |
| Cn1cnc(S(=O)(=O)Nc2ccc(OC(F)(F)F)cc2)c1 | -6% |
| CC(C)c1ccc(/C=C2\Oc3c(ccc(O)c3CN3CCN(C)CC3)C2=O)cc1 | 3.11% |
| CCOC(=O)C(NC(=O)c1ccccc1)(OCC1(CC)COC1)C(F)(F)F (stereo not given) | -2.01% |
| Clc1cccc(CN2CCN(Cc3nc(CCc4ccccc4)no3)CC2)c1 | -10.7% |
| CCc1nc2ccc(C(=O)NCCc3c[nH]c4ccccc34)cn2c1N(C=O)CCC(C)C | -13.9% |
| COCCn1c(=N)c(S(=O)(=O)c2ccc(F)cc2)cc2c(=O)n3ccccc3nc21 | -0.298% |
| Nn1c(SCC(=O)N2CCCC2)nnc1-c1cccs1 | -0.141% |
| CCOCCCNc1c(CC)c(C)c(C#N)c2nc3ccccc3n12 | -11.8% |
| O=c1oc2c(CN3CCCCC3)c(O)ccc2cc1-c1nc2ccccc2[nH]1 | -10.6% |
| CC(=O)OC[C@@H]1CN(Cc2ccccc2)C[C@H](n2cnc3c(N(C)C(C)C)ncnc32)O1 | -6.77% |
| CCN(c1ccccc1)S(=O)(=O)c1ccc(OC)c(NC(=O)CN(C)C)c1 | -14.4% |
| O=c1[nH]c(Nc2ccccc2Cl)cc2ccccc12 | 28.1% |
| CC(=O)c1sc(N/N=C\c2ccc(N(C)C)cc2)nc1C | -8.39% |
| CCN(CC)c1ccc2c(C)c(Cl)c(=O)oc2c1 | -0.392% |
| CSc1ccc(Cn2c(C)c(C(=O)NCc3cccc(Cl)c3)sc2=O)cc1 | -16% |
| N#Cc1ccc(OCC(=O)OCC(=O)N2CCc3ccccc32)cc1 | -1.16% |
| O=C(C1=NN(c2ccccc2)C2C(=O)N(c3ccccc3)C(=O)C12)c1ccccc1 (stereo not given) | 16.3% |

| SMILES | activity change, negative = cytotoxicity |
| --- | --- |
| CC(C)(C)[C@H]1CCC(=O)N([C@H](CSc2ccccc2)Cc2ccccc2)CC1 | -0.826% |
| COCCNC(=O)c1cc2c(=O)n3cccc(C)c3nc2n(Cc2ccncc2)c1=N | -8.89% |
| COc1ccccc1OCc1ccc(C(=O)N(C)c2ccccc2)o1 | 3.98% |
| CCOC(=O)c1cc2c(=O)n3ccccc3nc2n(CCCOC)c1=NC(=O)c1ccncc1 | -12.2% |
| S=c1[nH]c2ccc(Cc3ccc4[nH]c(=S)[nH]c4c3)cc2[nH]1 | -19.2% |
| CCc1nnc(NC(=O)c2ccc(-c3ccccc3F)o2)s1 | -17% |
| CSCCC1(C(=O)O)NC(c2ccccc2O)C2C(=O)N(C(C)C)C(=O)C21 (stereo not given) | 4.52% |
| CSc1ccc(Cl)c(C(=O)N2CCOc3ccccc32)c1 | -2.96% |
| COc1cc(C(=O)OCC(C)=O)cc(NC(=O)c2ccco2)c1OC | 2.34% |
| COc1cccc2c(=O)c3c(cnn3C)n(C)c12 | -1.18% |
| CC(=O)Oc1ccc(C(=O)Nc2cc(C)on2)cc1 | -19.6% |
| CCN(CC)c1ccc2cc(C(N)=O)c(=O)oc2c1 | 3.5% |
| CC(=O)c1cc2ccc(O)cc2oc1=O | -4.29% |
| Cc1ccc2nc3c(cc(C(N)=S)c(=N)n3CCCOC(C)C)c(=O)n2c1 | -1.02% |
| CN1CCN(c2nc3ccccn3c(=O)c2/C=C(\C#N)S(=O)(=O)c2ccccc2)CC1 | 1.83% |
| O=[N+]([O-])c1cccc(Nc2c3ccccc3nc3ccccc23)c1 | -17.4% |
| Cc1cc(CNC(=O)c2ccc3c(c2)OCO3)c2ccccc2n1 | -4.91% |
